{"source": "PubChem BioAssay (NCATS)", "note": "Inconclusive results are not listed. A number with no mark means an inactive call. Calls of active or inactive are those of the source. The call rests on the fitted dose curve; in most records, active means well fitted inhibition curve with a large enough effect; inconclusive means small, poorly fitted or top-dose-only effect; inactive means flat fitted curve, though single readings scatter. On the % scale 0 is the no-effect control and ±100 the full control effect; potency means the concentration at half of the fitted maximal effect.", "data": [{"molecular_target": "Phospholipid hydroperoxide glutathione peroxidase GPX4 (Homo sapiens) (UniProt P36969)", "sequence (P36969 whole entry, looked up)": "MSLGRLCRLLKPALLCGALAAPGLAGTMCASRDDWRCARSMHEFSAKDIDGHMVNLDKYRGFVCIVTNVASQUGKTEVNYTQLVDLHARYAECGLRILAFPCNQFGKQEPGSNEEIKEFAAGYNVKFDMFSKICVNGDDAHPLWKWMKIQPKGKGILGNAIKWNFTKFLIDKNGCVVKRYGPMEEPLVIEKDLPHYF", "experiment": "Primary qHTS Assay for Inhibitors of Recombinant Selenoprotein Glutathione Peroxidase 4 (GPX4) (AID 1845192); further: nearly all actives have a fitted effect of over 65% in size", "conditions": "recombinant GPX4, GR-coupled NADPH fluorescence, 15 min; series mostly up to 50 µM; activity change, negative = inhibition: at the top concentration", "in_short": "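NADPH consumption, followed by fluorescence at 340/450 nm between 0 and 15 min, reports GPX4 activity via coupled glutathione reductase (100 nM). Enzyme 200 nM was pre-exposed to compound 30 min; 0.5 mM cumene hydroperoxide and 1 mM GSH served as substrates.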", "values": [{"smiles": "CC(Cc1ccccc1)NCCCCl", "note": "(stereo unspecified)", "activity change, negative = inhibition": "-18.2%"}, {"smiles": "N#Cc1nn(-c2c(Cl)cc(C(F)(F)F)cc2Cl)c(N)c1S(=O)C(F)(F)F", "note": "(stereo unspecified)", "outcome": "inactive"}, {"smiles": "CC1=C2[C@H]3OC(=O)[C@@H](C)[C@@H]3CC[C@@]2(C)C=CC1=O", "outcome": "inactive"}, {"smiles": "C[C@@H]1CC[C@H]2[C@@H](C)C(=O)O[C@@H]3O[C@@]4(C)CC[C@@H]1[C@]32OO4", "activity change, negative = inhibition": "4.93%"}, {"smiles": "C#C[C@]1(O)CC[C@H]2[C@@H]3CCC4=CC(=O)CCC4=C3C=C[C@@]21CC", "Potency": "10 µM (active)"}, {"smiles": "C=CCOC(Cn1ccnc1)c1ccc(Cl)cc1Cl", "note": "(stereo unspecified)", "outcome": "inactive"}, {"smiles": "Cc1cccc(Cc2cnc[nH]2)c1C", "outcome": "inactive"}, {"smiles": "C[C@H](N)[C@H](O)c1ccc(O)c(O)c1", "activity change, negative = inhibition": "-9.04%"}, {"smiles": "CN1C2CCC(C)(C)C1CC(OC(=O)C(O)(c1cccs1)c1cccs1)C2", "note": "(stereo unspecified)", "activity change, negative = inhibition": "-3.94%"}, {"smiles": "COc1ccc(CN2CCNCC2)c(OC)c1OC", "outcome": "inactive"}, {"smiles": "Cc1ccc([N+](=O)[O-])[c]2c1[O][Hg]2", "outcome": "inactive"}, {"smiles": "Clc1ccc(CSC(Cn2ccnc2)c2ccc(Cl)cc2Cl)cc1", "note": "(stereo unspecified)", "activity change, negative = inhibition": "2.82%"}, {"smiles": "CCC(=O)C(CCN(C)C)(c1ccccc1)c1ccccc1", "activity change, negative = inhibition": "1.64%"}, {"smiles": "CCOC(=O)C1(c2ccccc2)CCN(CCc2ccc(N)cc2)CC1", "activity change, negative = inhibition": "-22.7%"}, {"smiles": "O=C(CCCN1CCC(n2c(=O)[nH]c3ccccc32)CC1)c1ccc(F)cc1", "activity change, negative = inhibition": "-6.03%"}, {"smiles": "CCC(=O)O[C@H]1CC[C@H]2[C@@H]3CCC4=CC(=O)CC[C@]4(C)[C@H]3CC[C@]12C", "activity change, negative = inhibition": "-17.8%"}, {"smiles": "CN(C)C(=O)Oc1cc(OC(=O)N(C)C)cc(C(O)CNC(C)(C)C)c1", "note": "(stereo unspecified)", "activity change, negative = inhibition": "0.0456%"}, {"smiles": "O=C(N[C@@H]1N=C(c2ccccc2F)c2cccc3c2N(CC3)C1=O)c1cc2ccccc2[nH]1", "activity change, negative = inhibition": "-4.04% [at 15.3 µM]"}, {"smiles": "CCOC(=O)c1ncn2c1CN(C)C(=O)c1c(I)cccc1-2", "outcome": "inactive"}, {"smiles": "CCCOC(=O)Cc1ccc(OCC(=O)N(CC)CC)c(OC)c1", "activity change, negative = inhibition": "-21.2% [at 27.8 µM]"}, {"smiles": "NC(=O)OCCCc1ccccc1", "outcome": "inactive"}, {"smiles": "Cc1ccc(N=CN(C)C=Nc2ccc(C)cc2C)c(C)c1", "activity change, negative = inhibition": "-13.8%"}, {"smiles": "COP(=O)(OC)C(O)C(Cl)(Cl)Cl", "note": "(stereo unspecified)", "activity change, negative = inhibition": "-1.33%"}, {"smiles": "Clc1ccc(CO/N=C(\\Cn2ccnc2)c2ccc(Cl)cc2Cl)c(Cl)c1", "activity change, negative = inhibition": "4.36%"}, {"smiles": "CNC(C)Cc1ccccc1OC", "note": "(stereo unspecified)", "activity change, negative = inhibition": "4.08%"}, {"smiles": "O=C(O)Cc1ccccc1", "activity change, negative = inhibition": "-1.74%"}, {"smiles": "C[C@@H]1CN(C2CCC(C#N)(c3ccc(F)cc3)CC2)CC[C@]1(C(=O)O)c1ccccc1", "note": "(stereo partly specified)", "outcome": "inactive"}, {"smiles": "CC(C(O)c1ccccc1)N(C)C/C=C/c1ccccc1", "note": "(stereo unspecified)", "outcome": "inactive"}, {"smiles": "CCCCCCCCCCCC[N+](C)(C)CCOc1ccccc1", "outcome": "inactive"}, {"smiles": "c1ccc2c(c1)Sc1ccccc1N2CC1CN2CCC1CC2", "note": "(stereo unspecified)", "activity change, negative = inhibition": "-24.9%"}, {"smiles": "CC[C@H]1C[C@H]2[C@@H]3CCC4=CC(=O)CC[C@@H]4[C@H]3CC[C@]2(C)[C@H]1O", "outcome": "inactive"}, {"smiles": "C=CCN1CC[C@]23CCCC[C@H]2[C@H]1Cc1ccc(O)cc13", "outcome": "inactive"}, {"smiles": "CNC(=O)Oc1cccc2ccccc12", "outcome": "inactive"}, {"smiles": "Oc1ccc([C@H]2CNCc3c2ccc(O)c3O)cc1O", "activity change, negative = inhibition": "-13.3%"}, {"smiles": "CCN(CC)Cc1nccn1-c1ccc([N+](=O)[O-])cc1C(=O)c1ccccc1Cl", "activity change, negative = inhibition": "-16.7%"}, {"smiles": "CC(C)[N+](C)(CCC(C(N)=O)(c1ccccc1)c1ccccc1)C(C)C", "activity change, negative = inhibition": "2.7%"}]}]}
